Common to all, as to assay type: functional
The test system of assay [1] is Plasmodium falciparum. Put plainly: GSK_TCMDC: Inhibition of Plasmodium falciparum 3D7 in whole red blood cells, using parasite LDH activity as an index of growth. Test compounds present at 2uM.
Assay [2] deals with Plasmodium falciparum. Put plainly: GSK_TCMDC: Inhibition of Plasmodium falciparum Dd2 in whole red blood cells, using parasite LDH activity as an index of growth. Test compounds present at 2uM.
Assay [3] has as its system HepG2. Put plainly: GSK_TCMDC: Percent inhibition of human HepG2 cell line. Test compounds present at 10uM.

SMILES strings stand for the structures.

For `COc1ccccc1N1CCN(C(C(=O)NCc2cccc(F)c2)c2ccc(C)cc2)CC1` (stereo not drawn), the Inhibition in assay [1] stood at 94%; in assay [2], 80%; in assay [3], 4%.

On to `CS(=O)(=O)N1CC2(CCN(CCC(NC(=S)Nc3ccccc3)c3ccc(Cl)c(Cl)c3)CC2)c2ccccc21` (stereo not drawn), for which the Inhibition in assay [1] is reported as 98%; in assay [2], 80%; in assay [3], 24%.

With `COc1cccc2cc(C(=O)N[C@@H](CC(C)C)C(=O)N[C@H](/C=N/NC(=O)Cc3cccnc3)CCc3ccccc3)oc12`, the values for the Inhibition in assay [1], in assay [2] and in assay [3] were 82%, 54% and 6%, respectively.

Regarding `Cc1cc(CNCCCCCNCc2cccc([N+](=O)[O-])c2)ccc1O`, the Inhibition in assay [1] is recorded as 98%; in assay [2], 0%; in assay [3] it was 14%.

For the compound `Cc1cc(-c2ccc(NC(=O)c3coc4ccc(N5CC(C)N(C)C(C)C5)cc34)cc2C)cc(C)n1.Cl` (stereo not drawn), the Inhibition in assay [1] is 94%; in assay [2] it was 62%; in assay [3], 13%.

Take `CC(=O)c1ccc2c(c1)CCN(CCC1CCC(NC(=O)c3cc4ccccc4[nH]3)CC1)CC2.Cl` (stereo not drawn): the Inhibition in assay [1] came to 86%; in assay [2] it was 47%; in assay [3], 64%.

`CN(CCCCN)Cc1ccc(-c2ccc(Cl)cc2)cc1`: the Inhibition is reported as 97% in assay [1], 20% in assay [2] and 96% in assay [3].

In the case of `O=C(N[C@@H](Cc1ccccc1)C(=O)NCCN1CCCC1)c1ccc(O)c(-c2ccc(Cl)c(Cl)c2)c1`, the Inhibition in assay [1] is given as 95%; in assay [2] it was 46%; in assay [3], 8%.

Take `CN1CCN(c2ccnc3ccc(NC(=O)Nc4ccccc4Br)cc23)CC1.Cl`: the Inhibition in assay [1] amounted to 100%; in assay [2], 95%; in assay [3], 4%.

Consider `Cl.c1ccc2c(NCCCCCCCCNc3ccnc4ccccc34)ccnc2c1`, for which the Inhibition was found to be 100% in assay [1], 35% in assay [2] and 57% in assay [3].

Take `c1ccc(-c2nc(NC3CCCCC3)cc(C3CC3)n2)nc1`: the Inhibition in assay [1] turned out to be 97%; in assay [2], 76%; in assay [3], 35%.

With `Cc1ccc(CNC(=O)[C@H](CCCN)Nc2nc(Nc3ccccc3)ncc2C)cc1.O=C(O)C(F)(F)F`, the figures for the Inhibition in assay [1], in assay [2] and in assay [3] were 97%, 0% and 0%, respectively.

For the compound `C[C@@H](Oc1cc(-n2cnc3ccc(OCC4CCN(S(C)(=O)=O)CC4)cc32)sc1C(N)=O)c1ccccc1C(F)(F)F`, the Inhibition in assay [1] is 84%; in assay [2], 50%; in assay [3], 31%.

With `COc1ccc(NC(=O)Nc2ccc(-c3ccccc3)cc2)cc1Cn1nc(Cl)c(N2CCCNCC2)cc1=O.O=C(O)C(F)(F)F`, the Inhibition in assay [1] was 100%; in assay [2], 84%; in assay [3] it was 18%.

Turning to `COC(=O)c1ccc2nc(-c3cc(OC)c(O)c(C(=O)NC4CCN(Cc5ccccc5)CC4)c3)[nH]c2c1`, the figures for the Inhibition in assay [1], in assay [2] and in assay [3] were 85%, 0% and 8%, respectively.

`Cl.Oc1ccc(Cc2ccccc2)cc1CNC1CCCCC1`: the Inhibition in assay [1] was determined as 96%; in assay [2] it was 98%; in assay [3], 30%.

`CNC(=O)COC(=O)c1c2c(nc3ccccc13)C(=Cc1ccc3c(c1)OCO3)CCC2`: the Inhibition in assay [1] was 83%; in assay [2], 36%; in assay [3], 7%.

With `Cc1cc(SC(C)(C)C)cc2c(Cl)c(C(N)=O)cnc12`, the Inhibition in assay [1] worked out at 98%; in assay [2], 98%; in assay [3] it was 83%.

`CC1CN(C(=O)c2sc3ccccc3c2Cl)CC(C)O1` (stereo not drawn): the Inhibition in assay [1] turned out to be 100%; in assay [2] it was 98%; in assay [3] it was 0%.

Consider `Cl.O=C(Nc1ccc(NC2=NCCN2)cc1)Nc1ccc(NC2=NCCN2)cc1`, for which the Inhibition in assay [1] is listed as 88%; in assay [2], 72%; in assay [3], 0%.

Regarding `CN=c1nc(NN=Cc2ccccc2Cl)[nH]c(=Nc2cccc(C(F)(F)F)c2)[nH]1.Cl`, the Inhibition in assay [1] is given as 84%; in assay [2] it was 0%; in assay [3], 12%.

`CC(C)c1sc(N2CCN(C)CC2)nc1C(=O)Nc1ccc(F)cc1C(F)(F)F.O=C(O)C(F)(F)F`: the Inhibition is 100% in assay [1], 99% in assay [2] and 3% in assay [3].

Consider `Nc1nc(N)c2c(ccc3c2ccn3C2C=CCCC2)n1` (stereo not drawn), for which the Inhibition in assay [1] came out at 94%; in assay [2], 65%; in assay [3], 68%.

`CN(C)c1ccc(-c2csc(C(=O)NCC3CCN(Cc4ccc(C(C)(C)C)cc4)C3)c2)cc1.O=C(O)C(F)(F)F` (stereo not drawn): the Inhibition amounted to 97% in assay [1], 64% in assay [2] and 29% in assay [3].

For the compound `CNCCNC(=O)C1Cc2c([nH]c3c(C)cccc23)C(c2ccc(Cl)c(Cl)c2)N1` (stereo not drawn), the Inhibition in assay [1] was found to be 100%; in assay [2] it was 60%; in assay [3] it was 13%.

Turning to `CC(C)(CNCCOc1ccc(Cl)cc1)c1nc(-c2ccnc(N)n2)c(-c2ccc(Cl)c(O)c2)[nH]1.Cl`, the values for the Inhibition in assay [1], in assay [2] and in assay [3] were 97%, 19% and 45%, respectively.

As to `O=C(Nc1ccc(I)cc1)Nc1ccc(Cn2ncc(N3CCCNCC3)c(Cl)c2=O)cc1.O=C(O)C(F)(F)F`, the Inhibition in assay [1] came out at 86%; in assay [2] it was 30%; in assay [3], 35%.

For the compound `c1ccn2c(Sc3ncnc4sccc34)ncc2c1`, the Inhibition in assay [1] was 100%; in assay [2], 100%; in assay [3], 0%.

Regarding `CCN(CC)/C(=N/C(=N)NCc1ccc(Cl)cc1Cl)NCCCCCCN/C(=N\C(=N)NCc1ccc(Cl)cc1Cl)N(CC)CC`, the Inhibition amounted to 100% in assay [1], 99% in assay [2] and 16% in assay [3].

Consider `O=C(Nc1cccc(F)c1)N1CCC(NS(=O)(=O)c2ccc(Br)cc2)CC1`, for which the figures for the Inhibition in assay [1], in assay [2] and in assay [3] were 93%, 23% and 4%, respectively.

For the compound `CCn1c(-c2nonc2N)nc2c(-c3cccc(NC(=O)Nc4ccccc4OC)c3)ncc(OCCCN)c21.O=C(O)C(F)(F)F`, the Inhibition turned out to be 92% in assay [1], 58% in assay [2] and 84% in assay [3].

Values taken from ChEMBL document CHEMBL1157539, “Thousands of chemical starting points for antimalarial lead identification” (Nature, 2010).
